Screens as filed in PubChem BioAssay.
Sampled rows, rich in hits. Any-hit rate of the full collection: about 2.6%.
ABHD5 PLIN5 PPI – ABHD5-PLIN5 interaction inhibitors, primary screen, cell lysate, split luciferase complementation, luminescence. AID 602281, 2012. actives 0.78% (n = 360,000). inhibition, % at 4 µM. Split G. princeps luciferase complementation, 4 h. Perilipin-5 (Homo sapiens) + 1-acylglycerol-3-phosphate O-acyltransferase ABHD5 (Homo …;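 active = inhibition above the mean inhibition across every tested compound plus 3 SD, cut at about 22% in these data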
PfM18AAP inh – PfM18AAP inhibitors, malaria aminopeptidase, primary screen, biochemical, QFRET, recombinant enzyme | actives 1.2% (n = 290,000) | H-Glu-NHMec fluorogenic cleavage | inhibition, % at 7.35 µM | AID 1822, 2009;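 active = inhibition above the campaign mean inhibition over all tested compounds plus 3 SD, cut at about 28% in these data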
Platelet DG rel – inhibitors of platelet dense granule secretion, primary screen, cell-based, MLPCN, human platelets; actives 0.22% (n = 300,000); human platelet-rich plasma, SFLLRN dense granule ATP release, luminescence; AID 1663, 2009; inhibition, %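 (compounds screened at 7.5 µM in platelet-rich plasma)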;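 active = mean replicate score, as percent of positive control, at or above 50; inconclusive = mean below 50 but at least one replicate at or above 50; inactive = mean and every replicate below 50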
Rce1 inh – yeast Rce1p protease inhibitors, primary screen, biochemical, fluorescence, cell-free homogeneous; CAAX prenyl protease 2 (Saccharomyces cerevisiae (strain ATCC 204508 / S288c)), Q03530; yeast membranes, quenched prenylated peptide cleavage fluorescence; calls only; actives 0.27% (n = 290,000);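 active = fall in fluorescence gain of 50% or more versus controls, with final raw signal at or below 3038400; inconclusive = same 50% fall but final raw signal above 3038400; inactive = fall in fluorescence gain under 50%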
Target sequence (Q03530 whole entry, looked up): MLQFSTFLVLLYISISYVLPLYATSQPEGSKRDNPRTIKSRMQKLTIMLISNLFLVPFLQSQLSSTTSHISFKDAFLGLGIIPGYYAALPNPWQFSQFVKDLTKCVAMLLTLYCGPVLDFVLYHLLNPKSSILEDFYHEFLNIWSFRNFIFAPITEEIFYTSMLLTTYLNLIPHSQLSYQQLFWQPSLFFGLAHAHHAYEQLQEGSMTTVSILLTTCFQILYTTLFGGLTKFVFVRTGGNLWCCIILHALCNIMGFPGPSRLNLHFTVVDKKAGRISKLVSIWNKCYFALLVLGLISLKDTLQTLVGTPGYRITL
Exocytosis inh – LAMP-1 surface exposure blockers, TALL-104 cells – cell-based, flow cytometry, MLPCN library, primary screen | TALL-104 LAMP-1 surface exposure; cells stimulated with thapsigargin and PMA | inhibition, % at 10 µM | actives 0.66% (n = 360,000);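 active = inhibition above about 55%, limit read from the data; inconclusive = no clear call, values can overlap the other calls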
ABHD5 PLIN5 conf – ABHD5-PLIN5 interaction inhibitors, confirmation, biochemical, luminescence; shares compounds with ABHD5 PLIN5 PPI; actives 67% (n = 2,200); inhibition, % at 4 µM; in the data active = inhibition above about 23%
HNF4 split-luc – HNF4 dimerization inhibitors, counter-screen for ABHD5-PLIN5 interaction inhibitor project, biochemical, split-luciferase complementation, luminescence; actives 77% (n = 2,200); inhibition, % at 4 µM; AID 651674, 2012; shares compounds with ABHD5 PLIN5 PPI;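 active = mean inhibition across replicate wells exceeding the computed hit threshold, cut at about 13% in these data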;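 note: light from luciferase halves that rejoin when HNF4 fusion proteins dimerize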
Large screens that a line does not name were inactive (follow-up assays come after a bar, where shown).

Cc1nnc(NC(=O)c2nc(S(=O)(=O)Cc3ccccc3)ncc2Cl)s1	ABHD5 PLIN5 PPI 33.8 | ABHD5 PLIN5 conf 70.6 | HNF4 split-luc 51.2
CCSc1nc2ccccc2n1C(=O)/C=C\c1ccc(OC)c(OC)c1	ABHD5 PLIN5 PPI 40.5 | ABHD5 PLIN5 conf 76.9 | HNF4 split-luc 59.7
S=C(NCCNC(=S)Nc1ccccc1)Nc1ccccc1	none
C/C(=N\NC(=O)C1COc2ccccc2O1)c1ccc(Cl)s1 (stereo not given)	none
CCN(c1ccccc1)S(=O)(=O)c1ccc(NC(=O)c2nc(S(C)(=O)=O)ncc2Cl)cc1	ABHD5 PLIN5 PPI 77.5 | ABHD5 PLIN5 conf 89.0 | HNF4 split-luc 104.2
CC(C)(C)c1ccc(C(=O)NCCOc2ccccc2)cc1	none
C[C@H](CO)N1C[C@H](C)[C@@H](CN(C)Cc2ccc(C(=O)Nc3ccccc3N)cc2)Oc2c(NC(=O)C3CCCCC3)cccc2C1=O	ABHD5 PLIN5 PPI 72.5 (no result: PfM18AAP inh, Platelet DG rel, Rce1 inh) | ABHD5 PLIN5 conf inactive | HNF4 split-luc inactive
CS(=O)(=O)c1ncc(Cl)c(C(=O)Nc2ccc(OC(F)F)cc2)n1	ABHD5 PLIN5 PPI 75.0 | ABHD5 PLIN5 conf 88.6 | HNF4 split-luc 102.6
Cc1ccc(NC(=O)c2nc(S(=O)(=O)Cc3ccccc3)ncc2Cl)cc1	ABHD5 PLIN5 PPI 71.9 | ABHD5 PLIN5 conf 93.8 | HNF4 split-luc 101.7
Cc1oc2c(CN3CCCC3)c(O)ccc2c(=O)c1-c1ccc(Cl)cc1	none
COc1ccc(OCc2cn(CC(=O)c3ccc(O)cc3)nn2)cc1	ABHD5 PLIN5 PPI 23.6 (no result: PfM18AAP inh, Platelet DG rel, Rce1 inh) | ABHD5 PLIN5 conf 60.1 | HNF4 split-luc 30.2
COc1ccc(N2CCN(CCCNS(=O)(=O)c3c(C)noc3/C=C/N(C)C)CC2)cc1	none (no result: ABHD5 PLIN5 PPI, Exocytosis inh)
O=[N+]([O-])c1ccccc1-c1ccc(C(=S)N2CCCC2)o1	none
COc1ccc(OC)c(NC(=O)c2nc(S(=O)(=O)Cc3ccccc3)ncc2Cl)c1	ABHD5 PLIN5 PPI 49.9 | ABHD5 PLIN5 conf 92.6 | HNF4 split-luc 87.0
Cc1cccc2cc(/C=C/C(=O)c3ccco3)c(Cl)nc12	ABHD5 PLIN5 PPI 42.2 | ABHD5 PLIN5 conf 72.9 | HNF4 split-luc 62.8
CCN1CCN(Cc2c(O)ccc3c2O/C(=C\C=C\c2ccccc2)C3=O)CC1	ABHD5 PLIN5 PPI 34.0 | ABHD5 PLIN5 conf 23.5 | HNF4 split-luc 19.4
COc1ccc(NC(=O)Nc2ccc3oc(C)nc3c2)cc1	none
O=C(N/N=C/C=C/c1ccc([N+](=O)[O-])cc1)C1COc2ccccc2O1 (stereo not given)	none
COc1ccc(Cl)cc1N(CC(=O)Nc1ccccc1C(=O)N1CCCC1)S(C)(=O)=O	none
CCOC(=O)c1cc(NC(=O)N(C)C2CCCCC2)c(C)nc1C	none
CCOc1ccc(C(=O)OC(C)C(=O)N2CCN(Cc3ccccc3)CC2)cc1 (stereo not given)	none (no result: PfM18AAP inh, Platelet DG rel, Rce1 inh)
O=c1c(C(c2ccc(O)cc2)c2c(O)nc3n(c2=O)CCCS3)c(O)nc2n1CCCS2	ABHD5 PLIN5 PPI 28.6 | ABHD5 PLIN5 conf 83.7 | HNF4 split-luc 71.4
COc1ccc(C2=CC(=O)OC3(CCCCC3)O2)cc1	none
CCOC(=O)c1c(C)[nH]c(C)c1C(=O)COC(=O)[C@@H](NC(=O)c1ccccc1OCC)C(C)C	none
O=C(CO)N/N=C/c1cccc(Cl)c1Cl	none
O=C(O)c1ccccc1C=NN=C1c2ccccc2-c2ccccc21	none (no result: PfM18AAP inh, Platelet DG rel, Rce1 inh)
CCOC(=O)c1c(NC(=O)CN2C(=O)N(C)C3(CCCCC3)C2=O)sc(C(=O)N(C)C)c1C	none (no result: PfM18AAP inh, Platelet DG rel, Rce1 inh)
CCOC(=O)N1CCc2c(sc(NC(=O)CN3CCOCC3)c2C(=O)Nc2ccccc2)C1	ABHD5 PLIN5 PPI 23.3 | ABHD5 PLIN5 conf inactive | HNF4 split-luc inactive
CCCC(=O)OCCNc1cc(Sc2nccn2C)c2nonc2c1[N+](=O)[O-]	ABHD5 PLIN5 PPI 28.2 | ABHD5 PLIN5 conf 55.7 | HNF4 split-luc 109.0
CCCCNC(=O)c1nc(-c2cccc(C(F)(F)F)c2)oc1-c1ccc(OC(F)(F)F)cc1	none (no result: PfM18AAP inh, Platelet DG rel, Rce1 inh)
